# Source: PubChem
# Compounds with a hit are over-represented: about 11% of the library has one in this group of screens.
# Vaccinia Venus: vaccinia inhibition (Venus reporter). Vaccinia virus Venus reporter expression, fluorescence. hit rate 0.46% among 330,000. AID 720580. Potency, µM (titrated, usually from 36.5 µM), without a hit: at the highest dose activity change, negative = inhibition, actives largely listed as inhibitors; calls by dose curve; tested in A549 cells; further: on the % scale 0 is the no-effect control and ±100 the full control effect; nearly all actives have a fitted effect of over 30% in size
# Pf growth 48h: P. falciparum growth inhibition at 48 hours (one generation). P. falciparum luciferase growth in erythrocytes, 48 h. Potency, µM (highest dose often 28.7 µM), without a hit: at the top dose activity change, negative = inhibition, usual class: inhibitors. hit rate 5.9% among 310,000. AID 504832; further: on the % scale 0 is the no-effect control and ±100 the full control effect
#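 Erythrocytes infected with P. falciparum carrying an integrated firefly luciferase reporter (2% hematocrit, 0.1% parasitemia final) were exposed to compounds in RPMI 1640 with 0.5% Albumax at 37 C, 5% CO2. Growth inhibition was scored as reduced luminescence.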
# HCV inh: HCV inhibition; Potency, µM (series often up to 41.8 µM), without a hit: at the highest dose activity change, negative = inhibition, most hits filed as inhibitors; AID 651820; Huh7.5.1 HCVcc-Cre infection, luciferase reporter, 44 h; hit rate 3.4% among 340,000; further: on the % scale 0 is the no-effect control and ±100 the full control effect
#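 Cells seeded at 1,000/well and cultured 4 h, then compounds added followed by HCVcc-Cre virus (~0.5 moi). After 44 h further culture, luciferase substrate was added, plates held 15 min at room temperature, and luminescence read for 15 sec.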
# NS1 inh: influenza NS1 inhibition; hit rate 0.4% among 270,000; Potency, µM (doses to about 46.1 µM), for inactives: at the highest dose activity, positive = more growth; calls by dose curve; further: actives are rising curves; nearly all actives have a fitted effect of over 50% in size
#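 S. cerevisiae expressing influenza A NS1, grown in glucose, washed, then diluted 1:100 into pH 6.0 -URA galactose medium with 23 nl compound. Growth recovery read as OD600; NS1-free strain serves as control.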
# Pf growth 96h: P. falciparum growth inhibition at 96 hours. hit rate 6.9% among 320,000. AID 504834. P. falciparum luciferase reporter growth, 96 h. Potency, µM (series often up to 28.7 µM), for inactives: at the highest dose activity change, negative = inhibition, actives largely listed as inhibitors; further: on the % scale 0 is the no-effect control and ±100 the full control effect
#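 Luminescence readout: decreased luciferase signal marks inhibited growth of reporter-expressing P. falciparum in infected red cells (2% hematocrit, 0.05% parasitemia final), exposed to compound two generations (96 h, 37 C, 5% CO2).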
# VACV mCherry inh: inhibitors of vaccinia virus infection (mCherry reporter signal); AID 720579; Vaccinia virus mCherry reporter infection, fluorescence; Potency, µM (top dose mostly 36.5 µM), for the others: at the highest dose activity change, negative = inhibition, hits mostly inhibitors; hit rate 0.63% among 310,000; calls by dose curve; tested in A549 cells; further: on the % scale 0 is the no-effect control and ±100 the full control effect; nearly all actives have a fitted effect of over 35% in size
# Starred values were filed as active, the others as inactive; i = inactive; ? = inconclusive; / = no result given; [ ] = another dose, or the depositor's remark. Unless noted, the call rests on the fitted dose curve; in most records, active means well fitted inhibition curve with a large enough effect; inconclusive means small, poorly fitted or top-dose-only effect, or another doubt; inactive means no such curve, though single readings can be large or run the other way. Potency means the concentration at half of the fitted maximal effect.
SMILES,Vaccinia Venus,Pf growth 48h,HCV inh,NS1 inh,Pf growth 96h,VACV mCherry inh
COc1ccc(S(=O)(=O)N2CCC(C(=O)Nc3ccccc3N3CCCC3)CC2)cc1OC,/,?,?,-23%,12µM*,/
CCOC(=O)Cc1c(C)[nH]c(=S)[nH]c1=O,-12%,1.3µM*,18%,0%,-29%,i
O=C(N/C(=C\c1ccccc1Cl)C(=O)N1CCOCC1)c1ccc([N+](=O)[O-])cc1,-15%,?,?,/,?,-14%
CCC(CC)C(=O)c1c[nH]c(C(=O)NCCCn2ccnc2)c1,/,-29%,19%,5%,12%,/
Cc1ccc(N=C(NOC(=O)c2ccccc2)c2nonc2N)c(C)c1,-20%,?,18%,0%,5.9µM*,/
C[N+]12CCCCC1C(COC(=O)c1ccc3c(c1)OCO3)CCC2 (stereo not drawn),-12%,9.3µM*,4%,-2%,/,i
CN(C1CCCCC1)S(=O)(=O)c1ccc(S(=O)(=O)N2CCCC2)cc1,-4%,?,?,-28%,1.7µM*,i
COc1ccc(CCNC(=O)CN(C)S(=O)(=O)c2ccc3c(c2)CCC(=O)N3)cc1OC,-9%,/,20%,27%,-15%,i
Cc1ccc(OCCC(=O)NNC(=O)c2ccncc2)cc1,-1%,/,/,/,/,i
O=c1[nH]cnc2c1ccn2C1OC(CO)C(O)C1O (stereo not drawn),-26%,/,1.1µM*,/,/,?
CC(=O)NCCc1ccc(S(=O)(=O)N2CCN(c3nc(-c4ccccc4)c(C)s3)CC2)cc1,-15%,3.7µM*,-23%,7%,4.1µM*,-2%
CC(c1nccs1)N(C)c1nc2nonc2nc1N(C)C (stereo not drawn),-8%,8%,8%,3%,13µM*,-10%
COc1ccccc1CCc1nnc(CCC(=O)NC(C)Cc2ccsc2)o1 (stereo not drawn),1.8µM*,?,0%,-3%,?,1.1µM*
CCOC(=O)Cc1csc(N/C(=N/S(=O)(=O)c2ccc(F)cc2F)c2ccccc2)n1,-15%,0%,2%,-2%,?,i
COc1ccc(S(=O)(=O)N2CCCCCC2)cc1C(=O)N1CCN(c2ccccc2C)CC1,/,12µM*,?,/,5.9µM*,/
COc1ccc2[nH]c(=O)c(CN(CC3CCCO3)S(=O)(=O)c3ccccc3)cc2c1 (stereo not drawn),-5%,1%,?,-15%,1.7µM*,-2%
C[n+]1ccc(C(=O)Nc2ccccc2Cl)cc1,/,20%,3%,-2%,13µM*,/
CCC(=NCCc1ccccc1)c1c(O)n(C)c(=O)n(C)c1=O,/,5%,8.9µM*,1%,25%,/
Cn1c(=O)[nH]c(=O)c2c1nc(N1CCc3ccccc3C1)n2CCSc1nc2ccccc2s1,/,5.2µM*,-12%,-15%,57%,/
CCCN1C(=O)SC(CC(=O)Nc2ccc(C)cc2)C1=O (stereo not drawn),-2%,-12%,12%,-45%,?,/
Cc1ccc(C(=O)N/C(=C\c2ccc(-c3cccc([N+](=O)[O-])c3)o2)C(=O)NCCCN2CCOCC2)cc1,/,?,10µM*,8%,?,/
CCN(CC(=O)N1CCCC1)S(=O)(=O)c1ccc2ccccc2c1,/,-10%,1%,0%,-16%,/
CCC(=O)N1CCc2cc(Br)cc(S(=O)(=O)CC(=O)OC)c21,-21%,?,19%,6%,15µM*,/
Cc1cc(C)cc(N2CN=c3s/c(=C\c4ccco4)c(=O)n3C2)c1,-9%,-12%,1%,1%,71%,-10%
O=[N+]([O-])c1ccc(NC(=S)NCCc2ccc(F)cc2)cc1,?,10µM*,?,-39%,5.2µM*,?
SMILES,Vaccinia Venus,Pf growth 48h,HCV inh,NS1 inh,Pf growth 96h,VACV mCherry inh
Cc1nn(-c2ccccc2)c(N2CCCC2)c1/C=N/NC(=S)Nc1ccccc1C(F)(F)F,-17%,?,?,12%,4.7µM*,i
CC12CCC(C(=O)NCc3ccc(F)cc3)(OC1=O)C2(C)C (stereo not drawn),-12%,8%,13%,1%,-1%,-18%
Cc1ccccc1NC(=O)CN1C(=O)N/C(=C\c2ccc(N3CCOCC3)c(F)c2)C1=O,0%,9%,8%,5%,9%,i
CCn1ccnc1CN1CCCC(C(=O)c2ccc3cc(OC)ccc3c2)C1 (stereo not drawn),-12%,2.9µM*,10µM*,-1%,?,-24%
O=c1c2cnn(-c3ccc(F)cc3)c2ncn1Cc1ccccc1,-5%,-8%,8%,2%,8.3µM*,/
O=C(COc1ccc([N+](=O)[O-])cc1)NCC(c1cccs1)N1CCOCC1 (stereo not drawn),4%,?,-12%,/,-12%,-28%
CCCCC(=O)Nc1ccc2nc(SCC(=O)N3CCc4ccccc43)sc2c1,-6%,/,/,/,/,-14%
COc1ccc(Cl)cc1N(C)C(=O)C(=O)Nc1ccc2nc3n(c(=O)c2c1)CCCCC3,-7%,/,/,/,/,1%
O=S(=O)(NCC1(N2CCOCC2)CCCCC1)c1ccc(F)cc1,-5%,-5%,-9%,/,2%,-10%
O=C(Nc1ccccc1N1CCCCC1)C1CCN(S(=O)(=O)c2cccc(C(F)(F)F)c2)CC1,-18%,8.3µM*,?,/,?,-25%
CCC(C)Cn1cnc2c(Sc3c([N+](=O)[O-])ncn3C)nc(N)nc21 (stereo not drawn),?,/,-27%,/,/,16µM*
CN(C(=O)Cn1nnc(-c2cccc(C(F)(F)F)c2)n1)C1CCCCC1,-7%,60%,-5%,3%,-25%,-18%[1.46 µM]
Cc1cc2nc(/N=C(\N)NC(=O)N3c4ccccc4Sc4ccccc43)nc(C)c2cc1C,0%,8.3µM*,?,16%,?,?
C=CCc1c(C)nc2c(OC)cccc2c1Cl,-14%,9%,?,-8%,?,-8%
COC(=O)C1=C(c2cc3ccccc3s2)C[C@@H]2CC[C@H]1N2C(=O)NCC1CC1,-22%,/,?,/,/,i
Cc1cc(C)n(C(=O)CNC(=O)C2COc3ccccc3O2)n1 (stereo not drawn),2%,9%,0%,-3%,-12%,/
COc1ccc(/C=C/C(=O)Nc2ccc(C)c(S(=O)(=O)N3CCOCC3)c2)cc1,?,/,2.8µM*,/,/,?
COC(=O)C1=C(c2ccc(F)cc2OCc2ccccc2)C[C@@H]2CC[C@H]1N2C(=O)N1CCC(O)CC1,-2%,12µM*,-21%,/,?,i
